Assay results reported in PubChem BioAssay.
Values without a mark were called inactive. No rule for the calls is given here.

Target: Pantothenate synthetase (Mycobacterium tuberculosis (strain ATCC 25618 / H37Rv)) (UniProt P9WIL5)
Assay: Coupled enzyme confirmation of inhibitors against recombinant Mtb PanC (AID 375);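 also: 0% = full reaction with vehicle and 100% = no enzyme background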
Details: coupled enzyme assay; at 10 µM, stronger effect = higher value

Chain of Pantothenate synthetase (Mycobacterium tuberculosis (strain ATCC 25618 / H37Rv)) (P9WIL5 whole entry, looked up): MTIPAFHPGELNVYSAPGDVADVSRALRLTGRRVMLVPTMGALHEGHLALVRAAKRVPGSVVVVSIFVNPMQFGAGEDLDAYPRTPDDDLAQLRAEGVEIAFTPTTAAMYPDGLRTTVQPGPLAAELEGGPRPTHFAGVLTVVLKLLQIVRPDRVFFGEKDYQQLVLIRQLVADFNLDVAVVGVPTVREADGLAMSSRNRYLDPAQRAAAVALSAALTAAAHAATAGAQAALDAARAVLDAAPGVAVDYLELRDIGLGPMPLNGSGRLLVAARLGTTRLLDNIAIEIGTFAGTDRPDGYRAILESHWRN

Compound | inhibition [%]
Cc1cccc(C)c1NC(=O)N1CCN(C2CCCCC2)CC1 | 0
CN1CCCN=C1COC(=O)C(O)(c1ccccc1)C1CCCCC1 (configuration not stated) | 0
Cc1cc(C)n(CC(=O)n2c3c(c4ccccc42)CCCC3)n1 | 2
CCOC(=O)N1CCC(O)(c2cc(C)c(C)cc2C)CC1 | 3
CCN(CC)S(=O)(=O)c1ccc2oc(C(=O)N3CCOCC3)c(C)c2c1 | 0
CCC(OC(=O)c1cccs1)C(=O)NCc1ccco1 (configuration not stated) | 0
CCOc1ccc(C(=O)N2CCC(C(=O)c3ccc4c(c3)OCCO4)CC2)cc1 | 7
O=C(OCC#CCSc1nnc(-c2ccccc2)o1)c1cccs1 | 0
O=C(Nc1ccc(CN2CCOCC2)cc1)c1cc2ccccn2n1 | 0
CC1CCN(S(=O)(=O)c2ccc(Br)s2)CC1 | 0
COc1ccccc1N(CC(=O)NC1CCCC1)C(=O)c1csnn1 | 1
Cc1ccc(Nc2nc(Oc3ccc(=O)[nH]n3)nc(N(C)C)n2)cc1 | 0
S=c1[nH]nc(COc2ccccc2)n1C1CCCCC1 | 0
O=C(C1CCN(S(=O)(=O)c2cccc3cccnc23)CC1)N1CCN(C2CCCCC2)CC1 | 0
Cc1nc2sc3c(c2c(=O)o1)CCC3 | 2
CCN(c1c(C)n(C)n(-c2ccccc2)c1=O)S(C)(=O)=O | 5
CCCCn1c(NCc2ccccc2O)nc2ccccc21 | 0
COc1ccc(Cl)cc1-c1n[nH]c(=S)o1 | 0
COc1ccc(NC(=O)C2Cc3ccccc3C(=O)O2)cc1 (configuration not stated) | 0
O=C(O)C1CC=CCC1C(=O)NCc1ccccc1 (configuration not stated) | 1
CN(Cc1ccccc1)Cc1c[nH]c2ccccc12 | 0
CCOC(=O)c1ccc2nc(C)c3c(c2c1)OC(C)C3 (configuration not stated) | 0
O=C(OCc1cc2ccccc2[nH]c1=O)c1ccco1 | 0
COC(=O)c1cc(S(=O)(=O)N2CCOCC2)c(N2CCOCC2)cc1N1CCOCC1 | 2

Compound | inhibition [%]
CC(C)CNC(=O)c1ccccc1NC(=O)c1ccc(CN2CCOCC2)cc1 | 3
COc1cc(C2c3c(oc4ccccc4c3=O)C(=O)N2c2ccc(C)cn2)ccc1O (configuration not stated) | 0
COc1cc(C2C(C#N)=C(N)OC3=C2C(=O)CCC3)ccc1OC(=O)N1CCOCC1 (configuration not stated) | 0
CC(=O)N1CCc2cc(S(=O)(=O)CCC(=O)N3CCN(C(=O)c4ccco4)CC3)ccc21 | 6
O=C(NCCN1CCN(c2ccccc2)CC1)c1ccc(NC(=O)C2CCCO2)cc1 (configuration not stated) | 2
Cc1csc2ncc(C(=O)Nc3ccccc3Cl)c(=O)n12 | 3
O=C(O)CCC(=O)Nc1nc(-c2ccccc2)cs1 | 0
Cn1c(=O)cc(NCCc2ccccc2)[nH]c1=O | 0
O=C(CSc1nc2ncccc2[nH]1)Nc1ccc2c(c1)OCCO2 | 0
Cc1nc(NC2=NCN(CCCN3CCOCC3)CN2)nc2c(C)cccc12 | 0
Cc1ccc(-c2nc3cc(NC(=O)C(C)C)ccc3o2)cc1C | 0
CCOC(=O)N1CCC(NC(=O)c2cc(C(=O)NC3CCCC3)ccc2CO)CC1 | 1
Cc1cc(NC(=O)CSc2nc3c(c(-c4cccnc4)c2C#N)CCC3)no1 | 0
COC(=O)c1ccc(CSc2nc3c(cnn3-c3ccc(C)c(C)c3)c(=O)[nH]2)o1 | 3
O=C(c1ccc(Br)cc1)N1CCN(S(=O)(=O)c2ccccc2)CC1 | 0
COc1ccc(Cl)cc1NC(=O)COc1cccc(-n2cnnn2)c1 | 0
CCn1c(SCC(=O)c2ccc(OC)cc2)nnc1C(C)NC(=O)c1ccc(OC)cc1 (configuration not stated) | 3
CCn1c(=O)cc(OCC(=O)NC2CCCCC2)c2ccccc21 | 0
O=C(CSc1nnc(-c2ccco2)n1-c1ccccc1)N1CCN(C(=O)c2ccco2)CC1 | 0
CC(C)(C)C(=O)NC1CCN(C(=O)N2CCCC2)CC1 | 6
Cc1cc(C)n(-c2cc(N3CCOCC3)nc(-c3ccccc3)n2)n1 | 2
CCCCn1c(CN2CCN(c3ccccc3)CC2)nc2c1c(=O)n(C)c(=O)n2C | 0
CC(CCc1ccccc1)NC(=O)c1ccc(Br)o1 (configuration not stated) | 0
